Measurements published in PubChem BioAssay AID1789 (The Scripps Research Institute Molecular Screening Center, 2009).
Values joined by “and” are separate entries in the source; they are usually repeats but may differ in a detail not shown here. Identical values can stand only once. About 2,700 (0.93%) of roughly 290,000 compounds were called active. This is one part of a sample in which actives are shown more often than they occur.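 Rule for the calls: active = inhibition above the screen-wide mean plus 3 SD, computed separately per campaign (cut at about 16% in these data); inactive = the rest.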

tested on: Heat shock protein HSP 90 (rabbit reticulocyte lysate; luciferase refolding); assay: inhibitors of HSP90 chaperone activity – cell lysate, luminescence, primary screen (AID 1789); details: 3 h, at 5.6 µM, active compounds read high;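 note: 0% = DMSO wells and 100% = 60 µM geldanamycin wells; inhibitors lower the luminescence because luciferase stays unfolded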

SMILES	inhibition
Cc1ccc(C(=O)COC(=O)c2cccc(N3C(=O)c4c(C)nc5ccccc5c4C3=O)c2)cc1C	21.8% (active)
Cc1ccc(NC(=O)Cn2nc(C)c3ccccc3c2=O)c(C)c1	-0.05% (inactive)
Cc1ccc(/C=C2/SC(=S)N(CCC(=O)NCCCN3CCOCC3)C2=O)cc1	-1.06% (inactive)
O=C(CCN1C(=O)C2C3CCC(C3)C2C1=O)Nc1ccc(Cl)cc1Cl (configuration not stated)	-1.86% (inactive)
c1c2c(cc3sc(N4CCCCC4)nc13)OCCO2	56.8% (active)
C=CCn1c(C)cc(C2=NNC(=NCC)SC2)c1C	44.5% (active)
COc1ccc(Cc2nnc(NC(=O)c3ccc(OC)cc3OC)s2)cc1	-0.32% (inactive)
CCOC(=O)Cn1c(=O)n(Cc2ccc(OC)cc2)c(=O)c2cccnc21	-2.48% (inactive)
COC(=O)c1sc(NC(=S)NC(=O)c2ccc(C)cc2)nc1C	1.68% (inactive)
CNC(=S)N/N=C/c1ccc(N2CCOCC2)s1	5.17% (inactive)
Cc1ccnc(N2C(=O)c3ccccc3C2Nc2ccc3c(c2)OCCO3)c1 (configuration not stated)	1.87% (inactive)
COc1ccc(/C(C)=N\NC(=O)c2ccc(-c3ccccc3)cc2)c(F)c1	-2.33% (inactive)
CC(C)c1ccc(NC(=O)C2CCCN(S(=O)(=O)c3cccnc3)C2)cc1 (configuration not stated)	-1.95% (inactive)
COCC(C)OC(=O)c1c(N)n(CCCN2CCOCC2)c2nc3ccccc3nc12 (configuration not stated)	4.05% (inactive)
Cc1ccc2c(=O)cc(C(=O)NCCc3ccc(S(N)(=O)=O)cc3)oc2c1C	0.5% (inactive)
Cc1ccsc1C(=O)OCC(=O)c1cc(C)n(CC2CCCO2)c1C (configuration not stated)	82.5% (active)
Cc1ccccc1C1CC(c2cccs2)=NN1S(C)(=O)=O (configuration not stated)	-0.31% (inactive)
O=C(CN1C(=O)COc2ccc(Cl)cc21)N1CCOCC1	4.17% (inactive)
Cc1c(NC(=O)c2c([N+](=O)[O-])cnn2C)c(=O)n(-c2ccccc2)n1C	0.17% (inactive)

SMILES	inhibition
O=C(Nc1ccc(CN2CCOCC2)cc1)c1cc(Cl)ccc1Cl	-0.42% (inactive)
COc1ccc(-c2cn3ccc(C)cc3n2)cc1	61.9% (active)
CCc1ccc(Nc2ncc3c(n2)CC(c2ccco2)CC3=O)cc1 (configuration not stated)	22% (active)
O=S(=O)(NC1CCCCC1N1CCN(c2ccccc2F)CC1)c1ccccc1 (configuration not stated)	2.71% (inactive)
O=C(COc1cc2oc(=O)c3c(c2cc1Cl)CCC3)NCCCN1CCOCC1	-0.69% (inactive)
Cc1ccc(Sc2cc(C(=O)c3ccccc3C(=O)O)ccc2[N+](=O)[O-])cc1	-2.36% (inactive)
CCOc1ccc(OCc2cccc(C(=O)N(CC)CC)c2)cc1	19.7% (active)
COc1ccc(/C=N/OCC(=O)N(Cc2ccccc2)c2ccccc2C(=O)O)cc1	-2.76% (inactive)
COc1cc(CNC2CCCCC2)c(Br)cc1OC1CCCC1	35.2% (active)
COC(=O)c1cccnc1NC(=S)NC(C)C	-2.4% (inactive)
CN1CCN(S(=O)(=O)c2cccc(C(=O)O)c2)CC1	-1.11% (inactive)
Cc1sc2nc(COC(=O)C(NC(=O)c3ccc(Cl)cc3Cl)C(C)C)[nH]c(=O)c2c1C (configuration not stated)	-3.91% (inactive)
Cc1nn(Cc2ccccc2)c(Cl)c1C(=O)OC1CCOC1=O (configuration not stated)	-0.01% (inactive)
O=C(C1CCCN(S(=O)(=O)c2ccc([N+](=O)[O-])cc2)C1)N1CCCCC1 (configuration not stated)	6.54% (inactive)
O=C(CN(C(=O)c1nsc(Cl)c1Cl)c1cccc(F)c1)NC1CCCC1	-2.72% (inactive)
CCCCCc1ccc(-c2ccc(C(=O)O)cc2)nc1	61.1% (active)
COc1ccc(CC(=O)N/N=C(\C)c2ccccn2)cc1	2.53% (inactive)
O=C(Cn1c[n+](CC(=O)c2ccc([N+](=O)[O-])cc2)cn1)c1ccc([N+](=O)[O-])cc1	17.4% (active) and 20.8% (active)
Cc1ccc(-c2nnc(-c3ccc(NC(=O)c4cccs4)cc3)o2)cc1	-1.94% (inactive)

SMILES	inhibition
Cc1nc(-c2ccc([N+](=O)[O-])cc2)c(-c2ccccc2)o1	10.2% (inactive)
Cc1cc(N2CCOCC2)nc(-c2ccc(Br)cc2)n1	7.23% (inactive)
O=C(NC1CCCCCCC1)c1cccs1	-3.45% (inactive)
Cc1ccc(S(=O)(=O)NCC(=O)Nc2ccc3c(c2)OCCO3)cc1	5.88% (inactive)
COCCNc1ccc(-c2n[nH]c(=O)c3ccccc23)cc1[N+](=O)[O-]	1.55% (inactive)
COc1ccc(CNC(=O)c2ccc3oc(C(C)C)nc3c2)cc1	-4.27% (inactive)
O=C(c1ccccc1)N1CCN(C(=O)N2CCCCC2)CC1	-0.28% (inactive)
COc1cc(C2C(C(=O)OCCC#N)=C(C)NC3=C2S(=O)(=O)c2ccccc23)cc(OC)c1OC (configuration not stated)	3.37% (inactive)
O=c1ccc(-c2ccc(S(=O)(=O)Nc3ccccc3)o2)n[nH]1	-6.52% (inactive)
CC1(c2cccc([N+](=O)[O-])c2)CC(C)(C)N(C(=O)c2ccccc2)c2ccccc21 (configuration not stated)	2.72% (inactive)
O=C(NCCc1ccccn1)c1ccc(COc2ccccc2)o1	9% (inactive)
Cc1ccc2nc(-c3ccc(Br)cc3)cn2c1	75.1% (active)
COc1ccc(N2CCN(C(=O)c3ccccc3NC(=O)C3=C(C)OCCS3)CC2)cc1	-2.69% (inactive)
Cc1cc(C(=O)Cn2cnc3cc([N+](=O)[O-])ccc3c2=O)c(C)n1CC1CCCO1 (configuration not stated)	-6.94% (inactive)
COc1cc(SC)ccc1C(=O)Nc1nc(C)cs1	82.5% (active)
CCOC(=O)C(C)Sc1nc2ccccc2c(=O)n1CC1CCCCC1 (configuration not stated)	2.53% (inactive)
COc1ccc(N=Nc2c(-c3ccc(OC)cc3)[nH]oc2=O)cc1	0.28% (inactive)
N#C[C@]1(S(=O)(=O)c2ccccc2)C[C@@H]2ON=C(c3cccc(Br)c3)[C@@H]2C1	0.82% (inactive)
Cc1ccc2[nH]c3c(=O)n(CC(=O)NCCc4ccc(Cl)cc4)ncc3c2c1	-1.14% (inactive)
